We go through 18 compounds from PubChem BioAssay (Tox21).

“And” between values parts separate entries of the source, which are not always exact repeats. Equal values may be shown once. Inconclusive results are not listed. Where a structure was tested more than once in an assay, its records may differ in their call. The source made the active and inactive calls. Unless noted, calls come from the whole dose curve; as a rule, active = well fitted curve in the direction sought with a large enough effect in the repeat runs; inconclusive = weak or mixed curves; inactive = no such curve, though single readings can be large; an effect the other way counts as inactive or inconclusive. Starred links: 1 amine or outer side, 2 acyl side, 3 side chain; linkers in the order of their positions; H or OH if unused. Positions of bridges follow the written chain, without caps; N, C: chain ends. Non-standard residues stand in square brackets, D forms with d. Residues, ends and D or L forms follow the SMILES beside them. Chains are numbered I, II in the order given. Actinocin(9to1) = Cc1c2oc3c(C)ccc(C(=O)[*:1])c3nc-2c(C(=O)[*:2])c(N)c1=O; NMeV = CN[C@H](C(=O)O)C(C)C; Sar = CNCC(=O)O

Assay [1] concerns the target Androgen receptor (Homo sapiens) (UniProt P10275). Nature of the assay: qHTS assay to identify small molecule antagonists of the androgen receptor (AR) signaling pathway using the MDA cell line in the presence of 0.5 nM R1881 (AID 1259243). Note: nearly all actives have a fitted effect of over 50% in size. Note: potency is the fitted concentration of half-maximal effect. An outline of the steps:
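Steps: seed MDA-kb2 cells, incubate 5 hr at 37C; pin-transfer compounds in DMSO; add R1881 to 0.5 nM final; incubate 16 hr; add ONE-Glo, wait 30 min at room temperature; read luminescence.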

In assay [2] the target is Estrogen receptor (Homo sapiens) (UniProt P03372). Nature of the assay: qHTS assay to identify small molecule antagonists of the estrogen receptor alpha (ER-alpha) signaling pathway using the BG1 cell line in the presence of 0.1 nM 17-beta-estradiol (AID 1259244). Note: nearly all actives have a fitted effect of over 50% in size. Note: potency is the fitted concentration of half-maximal effect. In short, it runs like this: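 After 5 days in hormone-depleted medium (charcoal-stripped serum, no phenol red), VM7Luc4E2 cells were seeded, incubated 24 h, then co-treated with compound and 0.1 nM (final) estradiol for 22 h before luminescence detection.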
On the technique in general: In qHTS, concentration-response curves come from the screen itself.

The nature of assay [3]: qHTS assay to identify small molecule HDAC inhibitors (AID 1259364). Note: top concentration of the series differs between compounds; nearly all actives have a fitted effect of over 45% in size. An outline of the steps:
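Homogeneous cell-based luminescent assay of endogenous class I/II HDAC activity; HCT-116 cells, 2 h compound exposure, 30 min HDAC-Glo development at RT.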

Assay [4] can be described thus: qHTS assay to identify small molecule HDAC inhibitors - cell viability counter screen (AID 1259365). Note: series mostly up to about 92 µM; nearly all actives have a fitted effect of over 50% in size. An outline of the steps:
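Cytotoxicity was gauged in wild-type HCT-116 cells after a brief 2hr treatment with DMSO-dissolved compounds at 37C and 5% CO2, using CellTiter-Glo luminescence developed for 30min at room temperature.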

Assay [5] is described as follows: qHTS assay to identify small molecule agonists of the sonic hedgehog signaling (Shh) pathway - cell viability counter screen (AID 1259366). Note: nearly all actives have a fitted effect of over 50% in size. Note: potency is the fitted concentration of half-maximal effect. In short, it runs like this: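 Stable Gli1-Luc NIH/3T3 clone, 2,000 cells/well. Compound exposure 24hr at 37C. Read-out: CellTiter-Fluor fluorescence.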
The nature of assay [6]: qHTS assay to identify small molecule antagonists of the sonic hedgehog signaling (Shh) pathway - cell viability counter screen (AID 1259367). Note: nearly all actives have a fitted effect of over 55% in size. Note: potency is the fitted concentration of half-maximal effect. In short, it runs like this:
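Using CellTiter-Fluor, viability of Gli1-Luc reporter 3T3 cells is read by fluorescence in the wells used for the Shh luciferase assay. Treatment lasts 23 hr with conditioned medium, then reagent 1 hr at 37C.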

Assay [7] can be described thus: qHTS assay to identify small molecule agonists of the sonic hedgehog signaling (Shh) pathway (AID 1259368; calls by dose curve;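 note: NIH/3T3-derived 3T3Gli1-Luc cells carrying a stable Gli1-driven firefly luciferase reporter; series mostly up to about 92 µM; nearly all actives have a fitted effect of over 15% in size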). An outline of the steps: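 Steps: seed 3T3 Gli1-Luc cells, incubate 4 hr at 37 C, pin-transfer compounds in DMSO alongside a positive control, incubate 24 hr, add luciferase detection reagent, wait 30 min at room temperature, read luminescence.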
Assay [8] addresses Estrogen receptor beta (Homo sapiens) (UniProt Q92731). The assay is described as follows: qHTS assay to identify small molecule agonists of the estrogen receptor beta (ER-beta) signaling pathway (AID 1259377; active = well fitted activation curve with a large enough effect in the signal ratio in the repeat runs, not every such curve was filed as active; the % refers to the signal ratio). An outline of the steps: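 Measured by fluorescence intensity from a B/G FRET beta-lactamase substrate (2 h, room temperature) in ER-beta-UAS-bla HEK293T cells treated with DMSO-dissolved compounds for 16 hr at 37C and 5% CO2.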

Assay [9] can be described thus: qHTS assay to identify small molecule phospholipidosis (PLD) inducers (AID 1259344; active = well fitted curve in the direction sought with a large enough effect; an effect the other way counts as inactive or inconclusive). An outline of the steps:
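Fluorescent phospholipid staining (LipidTOX Red) measured by automated microscopy in fixed HepG2 cells after 24 h treatment; nuclei counterstained with Hoechst 33342; amiodarone as reference inducer.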

Assay [10] in a line: qHTS assay to identify small molecule antagonists of the sonic hedgehog signaling (Shh) pathway (AID 1259369; calls by dose curve; note: nearly all actives have a fitted effect of over 45% in size; note: potency is the fitted concentration of half-maximal effect). In short, it runs like this: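 Inhibition of Shh signalling is measured as reduced Gli1-response-element firefly luciferase output in an NIH/3T3-derived stable reporter clone stimulated with conditioned medium for 24hr.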

Sequence of Androgen receptor (Homo sapiens) (P10275 whole entry, looked up): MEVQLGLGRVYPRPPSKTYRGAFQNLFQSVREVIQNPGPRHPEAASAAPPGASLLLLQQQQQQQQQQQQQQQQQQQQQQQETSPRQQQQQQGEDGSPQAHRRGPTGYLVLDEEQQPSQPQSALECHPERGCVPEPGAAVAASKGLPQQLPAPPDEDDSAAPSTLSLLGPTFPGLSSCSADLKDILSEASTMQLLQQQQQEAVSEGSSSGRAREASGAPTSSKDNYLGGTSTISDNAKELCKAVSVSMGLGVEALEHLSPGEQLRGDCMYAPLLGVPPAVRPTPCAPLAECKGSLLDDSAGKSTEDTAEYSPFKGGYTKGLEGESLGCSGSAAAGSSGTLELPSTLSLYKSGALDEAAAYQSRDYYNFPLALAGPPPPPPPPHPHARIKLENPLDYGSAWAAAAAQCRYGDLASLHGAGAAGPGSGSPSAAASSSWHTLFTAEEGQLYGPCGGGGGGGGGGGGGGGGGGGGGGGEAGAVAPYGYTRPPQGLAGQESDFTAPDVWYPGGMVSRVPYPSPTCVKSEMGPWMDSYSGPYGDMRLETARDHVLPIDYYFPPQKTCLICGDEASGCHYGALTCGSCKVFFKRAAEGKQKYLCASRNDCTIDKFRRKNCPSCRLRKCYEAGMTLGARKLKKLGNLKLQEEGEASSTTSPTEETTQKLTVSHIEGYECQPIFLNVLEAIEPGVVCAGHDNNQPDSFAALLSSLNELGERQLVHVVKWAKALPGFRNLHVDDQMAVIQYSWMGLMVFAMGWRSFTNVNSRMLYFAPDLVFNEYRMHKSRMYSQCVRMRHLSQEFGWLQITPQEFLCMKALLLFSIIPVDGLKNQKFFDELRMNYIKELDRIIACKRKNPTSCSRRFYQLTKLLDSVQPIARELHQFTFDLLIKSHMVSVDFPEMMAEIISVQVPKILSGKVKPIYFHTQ
Sequence of Estrogen receptor beta (Homo sapiens) (Q92731 whole entry, looked up): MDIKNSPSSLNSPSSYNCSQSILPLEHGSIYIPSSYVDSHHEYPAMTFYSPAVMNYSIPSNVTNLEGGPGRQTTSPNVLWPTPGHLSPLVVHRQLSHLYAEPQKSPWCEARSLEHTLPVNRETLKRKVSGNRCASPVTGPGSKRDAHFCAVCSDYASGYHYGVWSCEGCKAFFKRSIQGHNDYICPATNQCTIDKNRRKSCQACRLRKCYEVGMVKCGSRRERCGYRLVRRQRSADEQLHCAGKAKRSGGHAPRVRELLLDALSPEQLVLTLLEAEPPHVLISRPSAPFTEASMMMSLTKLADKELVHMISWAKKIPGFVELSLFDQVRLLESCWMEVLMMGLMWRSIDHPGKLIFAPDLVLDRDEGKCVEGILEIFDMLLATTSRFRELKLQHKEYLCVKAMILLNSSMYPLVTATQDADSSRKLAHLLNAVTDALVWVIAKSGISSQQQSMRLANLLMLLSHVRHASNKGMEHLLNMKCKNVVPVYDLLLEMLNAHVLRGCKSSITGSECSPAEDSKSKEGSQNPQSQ
Sequence of Estrogen receptor (Homo sapiens) (P03372 whole entry, looked up): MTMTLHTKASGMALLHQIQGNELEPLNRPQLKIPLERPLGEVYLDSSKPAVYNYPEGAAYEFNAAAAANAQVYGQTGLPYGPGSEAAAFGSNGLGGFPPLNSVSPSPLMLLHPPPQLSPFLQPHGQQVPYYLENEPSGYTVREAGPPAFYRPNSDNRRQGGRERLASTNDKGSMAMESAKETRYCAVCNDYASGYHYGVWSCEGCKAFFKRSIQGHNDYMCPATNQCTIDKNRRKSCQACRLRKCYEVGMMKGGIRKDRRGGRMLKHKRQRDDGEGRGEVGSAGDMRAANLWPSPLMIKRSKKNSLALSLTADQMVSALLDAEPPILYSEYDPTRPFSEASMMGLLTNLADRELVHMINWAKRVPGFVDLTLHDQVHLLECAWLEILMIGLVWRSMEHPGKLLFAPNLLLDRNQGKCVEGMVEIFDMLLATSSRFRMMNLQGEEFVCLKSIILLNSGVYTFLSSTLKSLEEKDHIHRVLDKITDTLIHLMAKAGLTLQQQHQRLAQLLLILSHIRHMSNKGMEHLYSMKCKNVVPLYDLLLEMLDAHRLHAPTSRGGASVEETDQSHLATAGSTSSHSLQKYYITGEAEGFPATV

Consider `C#CC(C)(CC)OC(=O)c1ccccc1C(=O)O` (centres undefined), for which the Potency entry in [1], in assay [2], in [3], in [4], in assay [5] and in assay [6] was “inactive” in each case. The Potency result in assay [7] is “inactive”. The result in assay [8] was inactive.
Take `CCN(CC)C(=O)Nc1ccc(OCC(O)CNC(C)(C)C)c(C(C)=O)c1` (centres undefined): the Potency result in assay [1], in assay [2], in assay [9], in [3], in [4] and in assay [5] was “inactive” in each case. In addition, the Potency entry in [6], in assay [7] and in assay [10] was “inactive” each time. For the same compound, the outcome in assay [8] was inactive.
For the compound `OCC(CO)N[C@H]1C[C@](O)(CO)[C@@H](O)[C@H](O)[C@H]1O`, the Potency result in [1], in assay [2], in [9], in [3], in assay [4] and in assay [5] was “inactive” throughout. The Potency result in assay [6], in assay [7] and in assay [10] was “inactive” throughout. Further, the call in assay [8] was inactive.
Consider `CCCC(=O)c1ccccc1`, for which the Potency entry in assay [1], in assay [3], in assay [4], in assay [5], in assay [6] and in assay [7] was “inactive” each time. In addition, the Potency result in assay [10] is “inactive”.
For the compound `Cc1c(O)cccc1C(=O)N[C@@H](CSc1ccccc1)[C@H](O)CN1C[C@H]2CCCC[C@H]2C[C@H]1C(=O)NC(C)(C)C`, the Potency in assay [1] was 18.8 µM (active); in assay [5] it was 1.5 µM (active) and 1.88 µM (active); in assay [6], 2.37 µM (active) and 3.76 µM (active); in [10] it was 8.41 µM (active) and 29.8 µM (active). In addition, the Potency entry in assay [3], in [4] and in [7] was “inactive” throughout.
In the case of `CCc1ccc(C(c2ccc(CC)cc2)C(Cl)Cl)cc1`, the Potency in assay [1] was 49.3 µM (active). Besides, the Potency entry in assay [2], in assay [3], in [4], in [5], in assay [6] and in assay [7] was “inactive” in each case. The Potency result in assay [10] was “inactive”.
Take `Nc1cc(Cl)c(-c2cc(Cl)c(N)cc2Cl)cc1Cl`: the Potency was 4.32 µM (active) and 2.17 µM (active) in assay [1]; 24.3 µM (active) and 34.4 µM (active) in [2]; 54.4 µM (active) and 38.6 µM (active) in assay [6]; 1.09 µM (active) and 864 nM (active) in assay [10]. Further, the Potency entry in assay [3], in assay [4] and in [7] was “inactive” each time.
For the compound `CC(C)(O)CCC(C)(C)O`, the Potency entry in assay [1], in [2], in [3], in assay [4], in [5] and in assay [6] was “inactive” throughout. Further, the Potency entry in [7] and in [10] was “inactive” throughout. In addition, the compound was classed as inactive in assay [8].
For `CCOc1ccc2c(c1)C(C)=CC(C)(C)N2`, the Potency entry in [2], in assay [9], in assay [3], in assay [4], in [5] and in assay [6] was “inactive” each time. Further, the Potency result in [7] is “inactive”.
Turning to `CCN(CC)C(=S)SSC(=S)N(CC)CC`, the Potency in assay [1] is 122 nM (active) and 39.5 nM (active) and 106 nM (active); in [2], 243 nM (active) and 279 nM (active); in [5], 243 nM (active) and 99.2 nM (active) and 596 nM (active); in assay [6], 433 nM (active) and 1.25 µM (active) and 2.66 µM (active); in assay [10], 217 nM (active) and 7.9 nM (active) and 1.33 µM (active). Further, the Potency result in [9], in assay [3], in assay [4] and in assay [7] was “inactive” each time. For the same compound, the compound was classed as inactive in assay [8].
With `CN1C(=O)c2ccc([N+](=O)[O-])cc2C1=O`, the Potency entry in [1], in [2], in assay [3], in assay [4], in [5] and in assay [6] was “inactive” throughout. In addition, the Potency result in assay [7] and in assay [10] was “inactive” throughout. Also, in [8], the outcome was inactive.
On to `COc1ccc(Cc2cnc(N)nc2N)cc1OC`, for which the Potency result in assay [1], in [2], in [9], in assay [3], in [4] and in [5] was “inactive” each time. In addition, the Potency result in [6], in [7] and in assay [10] was “inactive” throughout. Also, the compound was classed as inactive in assay [8].
Regarding `Cc1cc(OCCOCC[N+](C)(C)Cc2ccccc2)ccc1C(C)(C)CC(C)(C)C`, the Potency was 13.6 µM (active) and 13.3 µM (active) in assay [1]; 60.8 µM (active) and 29.8 µM (active) in assay [2]; 48.3 µM (active) in assay [5]; 10.8 µM (active) and 6.68 µM (active) in assay [10]. Further, the Potency result in assay [3], in assay [4] and in [7] was “inactive” in each case. Also, in assay [8], the compound was classed as inactive.
Regarding `Oc1c(Cl)cc(Cl)c(Cl)c1Cc1c(O)c(Cl)cc(Cl)c1Cl`, the Potency in [1] is 3.43 µM (active) and 6.11 µM (active) and 6.68 µM (active); in assay [5] it was 30.5 µM (active) and inactive; in [10] it was 1.93 µM (active) and 1.54 µM (active). Moreover, the Potency entry in assay [3], in assay [4], in [6] and in assay [7] was “inactive” each time. In addition, in [8], the compound was classed as inactive.
In the case of `COC(=O)c1cccc(C(=O)OC)c1`, the Potency result in assay [1], in assay [2], in assay [3], in assay [4], in assay [5] and in [6] was “inactive” each time. The Potency entry in [7] and in [10] was “inactive” each time. Also, the compound was called inactive in [8].
Take `Cc1c2oc3c(C)ccc(C(=O)N[C@@H]4C(=O)N[C@H](C(C)C)C(=O)N5CCC[C@H]5C(=O)N(C)CC(=O)N(C)[C@@H](C(C)C)C(=O)O[C@@H]4C)c3nc-2c(C(=O)N[C@@H]2C(=O)N[C@H](C(C)C)C(=O)N3CCC[C@H]3C(=O)N(C)CC(=O)N(C)[C@@H](C(C)C)C(=O)O[C@@H]2C)c(N)c1=O` (I: T[dV]P[Sar][NMeV] / II: T[dV]P[Sar][NMeV]; ester I:1-I:C, II:1-II:C; linker I:N-II:N via Actinocin(9to1)): the Potency was 26.6 nM (active) and 9.4 nM (active) in assay [1]; 23.7 nM (active) and 53.1 nM (active) in assay [2]; 42.1 nM (active) and 168 nM (active) in [5]; 42.1 nM (active) and 119 nM (active) in [6]; 2.1 nM (active) in assay [10]. Also, the Potency result in [9], in assay [3], in assay [4] and in [7] was “inactive” each time. Moreover, the compound was classed as inactive in [8].
On to `O=C(O)Cn1cnnn1`, for which the Potency result in assay [1], in [2], in [3], in [4], in assay [5] and in assay [6] was “inactive” in each case. The Potency entry in assay [7] and in assay [10] was “inactive” each time. For the same compound, the outcome in assay [8] was inactive.
Take `CCCNC(C)C(=O)Nc1ccccc1C` (centres undefined): the Potency result in [2], in assay [9], in [3], in [4], in [5] and in [6] was “inactive” in each case. Also, the Potency entry in assay [7] and in [10] was “inactive” each time.
